This is a sample that favours compounds with a hit; in the whole collection about 11% have one here.
FLuc inh: inhibitors of firefly (Photinus pyralis) luciferase. P08659. purified P. pyralis luciferase, luminescence, biochemical. Potency, µM (highest dose often 115 µM), actives largely listed as inhibitors. 76,000 compounds, 2.5% hits. AID 1347043; also: nearly all actives have a fitted effect of over 65% in size
Target sequence (P08659 whole entry, looked up): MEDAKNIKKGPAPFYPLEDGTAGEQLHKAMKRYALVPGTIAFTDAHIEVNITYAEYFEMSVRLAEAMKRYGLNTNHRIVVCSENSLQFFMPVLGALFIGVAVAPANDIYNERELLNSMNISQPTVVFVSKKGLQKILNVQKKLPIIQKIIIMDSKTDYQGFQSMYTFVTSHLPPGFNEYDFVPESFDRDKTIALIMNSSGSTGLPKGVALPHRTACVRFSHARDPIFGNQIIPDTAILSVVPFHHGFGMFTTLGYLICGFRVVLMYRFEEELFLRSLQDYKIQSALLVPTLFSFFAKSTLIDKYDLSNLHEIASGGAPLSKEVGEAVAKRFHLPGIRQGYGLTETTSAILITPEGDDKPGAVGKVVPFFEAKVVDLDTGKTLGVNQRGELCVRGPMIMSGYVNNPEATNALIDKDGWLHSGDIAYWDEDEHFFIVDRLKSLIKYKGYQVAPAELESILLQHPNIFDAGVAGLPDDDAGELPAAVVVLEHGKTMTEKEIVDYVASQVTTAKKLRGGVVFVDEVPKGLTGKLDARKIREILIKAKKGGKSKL
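Purified P. pyralis luciferase (10nM final) in 50mM Tris acetate pH 7.5, 10mM Mg acetate, 0.01% Tween-20, 0.05% BSA with 10uM D-luciferin and 10uM ATP. Compounds titrated qHTS. Luminescence imaged on CCD.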
NPR1 antag: blocks ANP-stimulated signaling of human Npr1 receptor; P16066; HEK293 hNpr1 GloSensor cGMP, ANP-stimulated luminescence; Potency, µM (series often up to 46.3 µM), hits mostly inhibitors; 76,000 compounds, 1.6% hits; AID 1347048; calls by dose curve; also: nearly all actives have a fitted effect of over 60% in size
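HEK293 cells stably expressing human Npr1 and cGMP GloSensor pGS-40F, loaded 2 h with 2% GloSensor reagent, given compound 30 min at room temperature. Luminescence read before and 20 min after 0.1 nM hNppA.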
HEK cytotox: HEK 293 cell cytotoxicity. HEK 293 viability, ATP luminescence (CellTiter-Glo), 48-72 h. Potency, µM (titrated, usually from 115 µM), hits mostly inhibitors. 94,000 compounds, 6.6% hits. AID 1345083; also: nearly all actives have a fitted effect of over 60% in size
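qHTS cytotoxicity; HEK 293, 250 cells/well; compound pinned; 48 or 72 hr, 37 degree Celsius, 5% CO2, 95% humidity; CellTiter-Glo, 10 min RT; luminescence (ATP).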
NIH3T3 tox: kills NIH 3T3 cells | NIH 3T3 viability, CellTiter-Glo ATP luminescence, 48-72 h | Potency, µM (doses to about 96.7 µM), most hits filed as inhibitors | 94,000 compounds, 4.3% hits; also: nearly all actives have a fitted effect of over 55% in size
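First NIH 3T3 cells are plated at 400 cells/well; next compound is pinned in; then plates incubate 48 or 72 hr at 37 °C; finally CellTiter-Glo is added and luminescence read after 10 min.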
Of the large screens only hits and unclear results are named; the others gave an inactive call; ! = a repeat was not active. Unless noted, calls follow the shape of the dose curve; as a rule, active = well fitted curve in the direction sought with a large enough effect; inconclusive = small, poorly fitted or top-dose-only effect, or another doubt; inactive = no such curve, though single readings can be large; an effect the other way counts as inactive or inconclusive.

Cc1noc(C2CC3(CCN(C(=O)CCC4CCCC4)CC3)CN2C)n1 (stereo not drawn)	none
O=C(NCc1cccnc1)c1cc(CN2CCC(Cc3ccccc3)CC2)on1	NIH3T3 tox 32µM
O=C(NCc1ccc(Cl)cc1)c1cn2cc(-c3ccccc3)sc2n1	HEK cytotox inconclusive (no result: FLuc inh, NPR1 antag)
Cc1cn2nc(C(=O)NCc3ccccn3)cc2c(=O)[nH]1	none
CCOC(=O)C1(Cc2cccc(C(F)(F)F)c2)CCN(Cc2cn(CC)nc2C)CC1	NPR1 antag inconclusive, HEK cytotox 20µM, NIH3T3 tox inconclusive
COc1ccc(-c2cc(N3CCC(NC(=O)Cc4ccccc4C)CC3)n[nH]2)cc1	HEK cytotox inconclusive, NIH3T3 tox inconclusive
c1cnc2nc(-c3ccsc3)[nH]c2c1	FLuc inh inconclusive, HEK cytotox 126µM!, NIH3T3 tox inconclusive
CN(Cc1cccnc1)c1nc2c(c(=O)[nH]1)CCN(Cc1ccc(C(F)(F)F)cc1)CC2	HEK cytotox 32µM, NIH3T3 tox inconclusive
CCOc1ccc(NC(=O)CC2CCCN(c3cnn(CC4CC4)c(=O)c3)C2)cc1 (stereo not drawn)	HEK cytotox inconclusive
Cc1cccc(-c2noc([C@@H]3C[C@@H](O)CN3C3CCOCC3)n2)c1	FLuc inh 25µM, HEK cytotox inconclusive
O=C(CN1C(=O)NC(c2ccccc2Cl)C2=C1COC2=O)Nc1cccc(F)c1 (stereo not drawn)	FLuc inh inconclusive, HEK cytotox inconclusive
COCCNC(=O)c1cc(-c2ccc(C)cc2)c2nncn2n1	NIH3T3 tox inconclusive (no result: FLuc inh, NPR1 antag)
COc1cccc(N2C(=O)NC(=NC3CCCC3)C23CCN(Cc2ccccc2)C3)c1 (stereo not drawn)	HEK cytotox 89µM, NIH3T3 tox inconclusive (no result: FLuc inh, NPR1 antag)
Oc1cccc(-c2cc(-c3ccncc3)c3cncn3c2)c1	HEK cytotox inconclusive, NIH3T3 tox inconclusive
CN1CCC2(C1)CN(CC1CC1)c1ccc(C(=O)NCC3CC3)cc12 (stereo not drawn)	HEK cytotox inconclusive, NIH3T3 tox inconclusive
O=C(NC1CCCC1)NC1CCN(Cc2cccc(-c3cccs3)c2)CC1	HEK cytotox inconclusive (no result: FLuc inh, NPR1 antag)
Cc1noc2c(-c3cccc(O)c3)cc(-c3ccccc3)nc12	HEK cytotox 50µM, NIH3T3 tox 28µM
c1ccc(CN2CCC(Oc3cnc4c(ccn4-c4cncnc4)c3)CC2)cc1	HEK cytotox 100µM, NIH3T3 tox inconclusive
CN1c2cc(C(=O)Nc3cc(F)cc(F)c3)ccc2C(=O)N2CCCCC21 (stereo not drawn)	FLuc inh inconclusive, HEK cytotox inconclusive, NIH3T3 tox inconclusive
O=C(O)C1CCc2sc(C(=O)N3CCCCCC3)cc2C1 (stereo not drawn)	FLuc inh 16µM, NIH3T3 tox inconclusive
COc1ccccc1-c1cccc(CN2CCCC(C(=O)NCc3ccc(F)cc3)C2)c1 (stereo not drawn)	HEK cytotox 32µM, NIH3T3 tox 32µM (no result: FLuc inh, NPR1 antag)
COc1ccc(-c2cc(N3CCCC(NC(=O)c4cccn4C)C3)n[nH]2)cc1 (stereo not drawn)	FLuc inh 35µM, HEK cytotox inconclusive, NIH3T3 tox inconclusive
Cc1cnn(-c2cc(N3CCC(n4cc(C5CCCC5)nn4)CC3)ncn2)c1	NPR1 antag inconclusive, HEK cytotox 45µM, NIH3T3 tox inconclusive
O=C(NC1CCCC1)c1cccc2c1CCN2S(=O)(=O)c1ccccc1F	NPR1 antag inconclusive, HEK cytotox inconclusive, NIH3T3 tox 35µM
C[S+](=O)([O-])NC1CCN(c2ccnc3ccnn23)C1 (stereo not drawn)	none (no result: FLuc inh, NPR1 antag)
CN1C(=O)[C@@H]2C[C@@H](CN2Cc2ccnc3ccccc23)Oc2ccccc21	HEK cytotox inconclusive, NIH3T3 tox 89.1µM
Cc1ccc(N2CCN(c3ncncc3-c3nc(-c4ccccc4)no3)CC2)cc1	none
COc1ccc(-c2nnc([C@H]3CCN(S(C)(=O)=O)C3)o2)cc1	none
COCc1ccc2c(c1)c(OC(C)(C)C(=O)NCCN1CCOCC1)nn2Cc1ccccc1	HEK cytotox inconclusive, NIH3T3 tox inconclusive
CN1C[C@H](C(=O)NCCOc2ccccc2)C[C@H]1c1cccc(C(F)(F)F)c1	HEK cytotox 100µM, NIH3T3 tox inconclusive
COCc1cccc(-c2n[nH]c3c2CC(=O)N(Cc2ccc(OC)cc2)C3)c1	HEK cytotox inconclusive, NIH3T3 tox 25.1µM
CC1=C[C@@H](CNS(=O)(=O)c2ccccc2)[C@H](C(C)C)C[C@H]1Cc1nc2ccncc2[nH]1	HEK cytotox 70.8µM, NIH3T3 tox 79.4µM
Fc1ccc(CN2Cc3[nH]cnc3C[C@H]2c2nc(-c3ccc(F)c(Cl)c3)no2)cc1	FLuc inh inconclusive, HEK cytotox inconclusive, NIH3T3 tox 89µM
COc1ccc(-c2noc([C@@H]3C[C@H](NCc4cccc(C#N)c4)CN3C)n2)cc1	FLuc inh 40µM, HEK cytotox inconclusive, NIH3T3 tox inconclusive
CN(Cc1nnc(C(=O)N2CCC[C@@H]2c2cccc(F)c2)n1-c1ccccc1)c1ccccc1	HEK cytotox inconclusive, NIH3T3 tox inconclusive
C#CCNC(=O)c1ccc2nnc(Cc3ccc(OC)cc3)n2c1	none (no result: FLuc inh, NPR1 antag)
CC(=O)NC1CCN(c2ccc3nnc(-c4ccccc4)n3n2)CC1	none (no result: FLuc inh, NPR1 antag)
COc1ccccc1-n1c(=O)c(C(=O)N2CCN(C(=O)c3ccccc3Cl)CC2)nc2cccnc21	none (no result: FLuc inh, NPR1 antag)
O=C(NCc1ccc(N2CCOCC2)cc1)c1cccc2c1CCN2C(=O)c1ccccc1	FLuc inh 40µM
COC(=O)[C@@H]1Cc2c([nH]c3ccccc23)[C@H]2C[C@@H](NCCO)C[C@@H](c3cccc(OC)c3)N21	HEK cytotox 28µM, NIH3T3 tox 28µM
COc1cccc(CNC(=O)c2cc(-c3cccc(C(F)(F)F)c3)nc3c2cnn3C)c1	none (no result: FLuc inh, NPR1 antag)
COc1ccc(C2(C(=O)NCCc3ncc(C)n3Cc3ccc(F)cc3)CC2)cc1	HEK cytotox inconclusive, NIH3T3 tox inconclusive
COCC1CN(C2CCC2)CC12CCN(C(=O)COc1ccc(F)cc1)CC2 (stereo not drawn)	HEK cytotox inconclusive, NIH3T3 tox inconclusive
CC(=O)Nc1cccc(-c2cn(C)c(=O)n3cc(COc4ccc(Cl)cc4)nc23)c1	FLuc inh inconclusive, HEK cytotox inconclusive, NIH3T3 tox inconclusive
C#CCNC(=O)c1nc2cccnc2n(CCCOC)c1=O	none (no result: FLuc inh, NPR1 antag)
CC(C)CNC(=O)c1csc(-c2cccc(OC(C)C)c2)n1	HEK cytotox 39.8µM, NIH3T3 tox inconclusive
Clc1ccc(-c2cnc3n2C[C@H](CNC2CCOCC2)OC3)cc1	HEK cytotox inconclusive, NIH3T3 tox 89µM
O=C(CN1C(=O)NC(c2ccc(Cl)cc2)C2=C1COC2=O)Nc1ccccc1 (stereo not drawn)	HEK cytotox inconclusive, NIH3T3 tox inconclusive
CCOc1ccc(C(=O)Nc2ccc3c(c2)CCC(=O)N3CC(C)C)cc1	NPR1 antag inconclusive, HEK cytotox 28µM, NIH3T3 tox inconclusive
O=C(C1CCCN1C(=O)NC1CCCC1)N1CCC(c2nc3ccncc3[nH]2)CC1 (stereo not drawn)	none (no result: FLuc inh, NPR1 antag)
C[S+](=O)([O-])N1Cc2ccccc2CC2(CCCN(Cc3cccnc3)C2)C1 (stereo not drawn)	none (no result: FLuc inh, NPR1 antag)
Cc1cccc(N2CCN(C(=O)c3ccc4c(c3)N(C(=O)c3ccccc3)CC4)CC2)c1C	HEK cytotox 28µM, NIH3T3 tox 32µM
C#CCNC(=O)[C@@H]1CCCN1c1nccc(Nc2ccccc2Cl)n1	HEK cytotox inconclusive (no result: FLuc inh, NPR1 antag)
